Screens: PubChem, National Center for Advancing Translational Sciences (NCATS)
Only some compounds are listed: those with a hit (about 7.3% of all), similar ones and a draw of the others.
NPC1 promoter act: qHTS Assay for NPC1 Promoter Activators. Huh7 NPC1 promoter luciferase reporter, 24 h. Potency, µM (series often up to 9.22 µM), without a hit: at the highest dose activation, most hits filed as activators. 320,000 compounds, 2.4% hits; also: % of control where 0% means no effect; nearly all actives have a fitted effect of over 60% in size
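Readout is luciferase luminescence, reflecting NPC1 promoter activation in stably transfected Huh7 cells after 24 h compound exposure at 37 °C in reduced-serum medium with 10% FBS.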
Rab9 prom act: qHTS Assay for Rab9 Promoter Activators; Huh7 Rab9 promoter-luciferase reporter, luminescence, 24 h; Potency, µM (doses to about 9.22 µM), inactives show at the top dose activation, negative = inhibition, actives largely listed as activators; 320,000 compounds, 2.8% hits; also: % of control where 0% means no effect; nearly all actives have a fitted effect of over 60% in size
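Luciferase signal after 10 min detection reagent at ambient indicates Rab9 promoter upregulation; stably transfected Huh7 cells were treated 24 h with compound in DMSO at 37 °C, 5% CO2.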
KinaseGlo FLuc: Counterscreen for Luciferase (Kinase-Glo TM) Inhibition; Potency, µM (top dose mostly 38.3 µM), inactives show at the top dose activity change, negative = inhibition, hits mostly inhibitors; Kinase-Glo luciferase, ATP luminescence, 8 min; 200,000 compounds, 0.28% hits; Luciferin 4-monooxygenase (Photuris pensylvanica), Q27757; also: % is scaled to controls: 0 for no effect and ±100 for the full control effect; nearly all actives have a fitted effect of over 60% in size
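Compounds were added to a substrate mix at pH 7.2 (50 mM imidazole, 10 uM ATP, within the enzyme's linear range), followed by Kinase-Glo detection reagent; luminescence was measured after 8 minutes at ambient temperature.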
ELG1 genotoxic: qHTS screen for small molecules that induce genotoxicity in human embryonic kidney (HEK293T) cells expressing luciferase-tagged ELG1; Potency, µM (series often up to 46 µM), for inactives: top-dose activity change, positive = activation, usual class: activators; HEK293T ELG1-luciferase reporter, luminescence, 16 h; 330,000 compounds, 1.3% hits; also: % of control where 0% means no effect; nearly all actives have a fitted effect of over 60% in size
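DMSO vehicle served as control against compound-treated ELG1-luciferase HEK293T cells; exposure lasted 16 hr at 37 °C and 5% CO2, followed by ONE-Glo luminescence detection after 30 min.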
FLuc modulator: qHTS profiling assay for firefly luciferase inhibitor/activator using purifed enzyme and Km concentrations of substrates (counterscreen for miR-21 project); Potency, µM (doses to about 57.5 µM), for the others: at the top dose activity change, negative = inhibition, actives largely listed as inhibitors; 360,000 compounds, 6.9% hits; AID 588342, 2011; purified FLuc, Km substrates, luminescence inhibition; Luciferin 4-monooxygenase (Photinus pyralis), P08659;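 also: plate controls were vehicle for no effect and reference inhibitor for full effect; nearly all actives have a fitted effect of over 55% in size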
Target sequence (P08659 whole entry, looked up): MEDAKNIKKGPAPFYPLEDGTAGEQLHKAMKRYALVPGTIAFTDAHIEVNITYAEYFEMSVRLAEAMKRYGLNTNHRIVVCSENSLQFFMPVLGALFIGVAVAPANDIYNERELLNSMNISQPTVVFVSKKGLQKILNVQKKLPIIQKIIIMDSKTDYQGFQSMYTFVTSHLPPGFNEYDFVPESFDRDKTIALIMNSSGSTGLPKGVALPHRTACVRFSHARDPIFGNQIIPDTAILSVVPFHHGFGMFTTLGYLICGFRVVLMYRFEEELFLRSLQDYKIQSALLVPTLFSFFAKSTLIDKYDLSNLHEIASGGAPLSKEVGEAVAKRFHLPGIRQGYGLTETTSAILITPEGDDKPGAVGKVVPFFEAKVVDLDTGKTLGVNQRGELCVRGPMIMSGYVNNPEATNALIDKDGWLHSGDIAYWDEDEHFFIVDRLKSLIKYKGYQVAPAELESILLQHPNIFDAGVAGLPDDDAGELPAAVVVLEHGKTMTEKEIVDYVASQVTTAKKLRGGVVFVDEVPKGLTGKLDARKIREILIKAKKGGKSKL
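Purified P. pyralis luciferase, 10 nM final, with Km-level 10 uM D-luciferin and 10 uM ATP in 50 mM Tris acetate pH 7.5, 10 mM Mg acetate, 0.01% Tween-20, 0.05% BSA; 6-point qHTS titration about 60 µM downward; luminescence read.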
SMN2 splice up: qHTS Assay for Enhancers of SMN2 Splice Variant Expression | 210,000 compounds, 2.8% hits | Potency, µM (highest dose often 46.1 µM), without a hit: at the highest dose activity change, positive = activation, most hits filed as activators | HEK293 SMN2-luciferase splicing reporter, luminescence, 30-36 h | AID 1458, 2008; also: % of control where 0% means no effect; nearly all actives have a fitted effect of over 55% in size
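HEK293 cells carry an SMN2 […]–luciferase reporter in which exon 7 inclusion puts luciferase in frame. Cells were plated 10-12 h before compound addition, then incubated 30-36 h at 37C. ONE-Glo luminescence was read; sodium butyrate at 4.5 mM final served as control.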
An asterisk follows results filed as active; u = inconclusive; x = not tested or not shown; [ ] = dose if it differs, or a comment. Calls follow the shape of the dose curve; as a rule, active = well fitted curve in the direction sought with a large enough effect; inconclusive = small, poorly fitted or top-dose-only effect, or another doubt; inactive = no such curve, though single readings can be large; an effect the other way counts as inactive or inconclusive. Potency is read from the fitted curve at half-maximal effect.

SMILES	NPC1 promoter act	Rab9 prom act	KinaseGlo FLuc	ELG1 genotoxic	FLuc modulator	SMN2 splice up
CCN(c1cccc(C)c1)S(=O)(=O)c1nnc(NC(=O)c2ccco2)s1	1%	3%	x	-3%	2%	x
Cc1ccc(NC(=O)Nc2cccs2)cc1	2.8µM*	2.2µM*	-3%	16%	2.4µM*	16µM*
O=C1SC(c2ccccc2)=C/C1=C\N1CCCCC1	18%	20%	0%	10%	19µM*	-8%
S=C(Nc1ccccc1)c1ccccn1	3.5µM*	2.8µM*	-10%	u	8.5µM*	u
O=C(Nc1cccc(C(=O)Nc2ccc(Cl)cn2)c1)c1ccccc1	4%	21%	x	-1%	u	x
CCOc1ccc(-c2nonc2NC(=O)c2oc3cc(C)ccc3c2C)cc1OCC	x	x	x	x	-8%	0%
CCOc1cc(/C=N/Nc2nc(-c3cccs3)c(NC(C)=O)s2)ccc1O	-1%	1%	x	1%	27µM*	x
Cc1sc(NC(=O)C2CCCCC2C(=O)O)c(C(N)=O)c1-c1ccccc1 (stereo not drawn)	1.6µM*	3.5µM*	-1%	u	3.4µM*	-24%
O=C(O)/C=C/c1ccc2ccccc2n1	-1%	1%	5%	-1%	2%	-11%
Cc1cccc(NC(=S)NNC(=O)c2csc3c2CCCC3)c1	u	u	2%	0%	12µM*	u
COc1ccc(CCN(C)C(=O)c2c(C)noc2C)cc1OC	-6%	1%	x	2%	-2%	x
COc1ccc(CC(=O)N2CCCc3ccccc32)cc1OC	0%	-5%	2%	-2%	7%	-4%
Oc1ccc(-c2nc(-c3ccccc3)c(-c3ccc(Br)cc3)[nH]2)cc1	x	x	x	x	-15%	4%
CC(=O)N(C)c1ccc(NC(=O)Nc2ccccc2C)cc1	u	2.8µM*	-29%	21µM*	12µM*	13µM*
O=C(/C=C/c1cccc2ccccc12)c1ccncc1	-8%	-8%	1%	-6%	9.5µM*	-61%
Cc1cc(N2CCCC2)ccc1/C=C1/C(=O)N(C)C(=S)N1C	-17%	-17%	-2%	0%	-15%	-15%
Cc1ccc(S(=O)(=O)CC(=O)c2ccccc2)cc1	22%	27%	-1%	0%	u	-5%
CCOC(=O)C1(CCCc2ccccc2)CCN(C(=O)CN2CCOC2=O)CC1	1%	-9%	-4%	-1%	-1%	x
COC(=O)c1sccc1NC(=O)c1ccc(Cl)s1	-10%	-9%	-7%	-2%	5%	-14%
CC(C)CN1CCN(Cc2cc(F)ccc2-n2cccn2)CC1CCO (stereo not drawn)	0%	0%	x	-1%	0%	x
COc1cccc(Nc2nc(CC(C)=O)ns2)c1	u	27%	-1%	u	u	17%
CCCc1ccc(OCc2ccc(C(=O)N/N=C/c3cccnc3)o2)cc1	0.4µM*	0.45µM*	x	0.82µM*	u	x
COc1ccc(C(=O)NC(=S)Nc2nc(C)cc(C)n2)cc1Br	u	u	x	-1%	15µM*	x
O=C(CNC(=S)N(CCCN1CCOCC1)Cc1cccs1)N1CCCCCC1	-5%	-1%	0%	0%	-3%	-6%
Cc1ccc(NC(=O)c2ccc(CSc3nnc(-c4ccncc4)n3C)cc2)cc1	17%	29%	-3%	18%	1.9µM*	27%
SMILES	NPC1 promoter act	Rab9 prom act	KinaseGlo FLuc	ELG1 genotoxic	FLuc modulator	SMN2 splice up
CCNc1nc(NCC)nc(N/N=C/c2ccc(OC)cc2)n1	0%	-2%	x	-2%	-19%	x
COc1ccccc1N1CCN(C(=O)c2ccc(-c3nc4ccccc4s3)o2)CC1	-3%	24%	x	-7%	13µM*	x
Cc1nc2c(oc3ccccc32)c(=O)o1	-2%	2%	-4%	u	21µM*	17%
CC(=O)Oc1ccc2c3c(c(=O)oc2c1C)CCCC3	2%	-1%	x	-6%	u	x
O=C1c2ccccc2C(=O)C1(CO)c1ccc(OC(F)F)cc1	u	0.45µM*	x	u	0.95µM*	x
c1ccc(CNc2ncnc3c2ncn3C2CCCCO2)cc1 (stereo not drawn)	u	u	-6%	u	27µM*	u
Cc1cccc(C)c1NC(=O)CCCn1c(=O)c2cccn2c2ccccc21	x	x	x	x	5.4µM*	x
CCN(CC(=O)Nc1ccccc1C(F)(F)F)C(=O)c1ccc(=O)n(Cc2ccccc2)n1	0%	4%	x	-4%	0%	x
CCOc1ccc(C(=O)Cc2ccc3oc(C(=O)O)cc3c2)c(O)c1	3%	-2%	3%	-4%	u	-4%
COC(=O)c1noc(-c2ccc(OC)cc2)n1	0%	1%	-8%	-1%	u	16%
C/C(=N\NC(=O)c1cc(C)nc2ccccc12)c1ccco1	-3%	-4%	-2%	-1%	3%	0%
O=C(c1ccc(F)cc1)c1cc2ccccc2o1	u	22%	x	u	11µM*	x
Cc1ccc(Cl)cc1NC(=O)CN1C(=O)CCc2ccccc21	x	x	x	x	-1%	x
CCCOc1ccc(C(=O)NCCC(=O)NCCCC(=O)OCC)cc1	0%	4%	-6%	3%	-3%	u
O=C(CC(C(=O)O)c1cccc(Cl)c1)c1ccccc1 (stereo not drawn)	0%	-11%	x	-1%	2%	x
CCCn1c(=O)c2c(nc3n2CCS3)n(C)c1=O	-5%	1%	0%	1%	-3%	-15%
COCCNC(=O)c1ccccc1NC(=O)c1nsc2ccccc12	x	x	x	x	19µM*	x
O=C(O)c1ccc(OCc2ccccc2)c(Cl)c1	x	x	-4%[7.66 µM]	x	x	-6%[9.22 µM]
